Experimental data: PubChem BioAssay AID1159580 (chemical genetic matrix, 2015)
About 2,000 (36%) of roughly 5,500 compounds were called active. Not shown: some 18% with an inconclusive outcome. Cut-off read from the data, not from the text of the source: active = normalized growth mostly below about 0.91 (no sharp cut-off); inconclusive = no clear call, values can overlap the other calls; inactive = mostly above about 0.92. This is one part of the list.

Assay: chemical genetic growth profiling, strain panel (AID 1159580);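 note: tested at 20 µM; growth read once vehicle control cultures reached saturation at 30 °C; 1 = growth at the plate median or of vehicle wells; lower values mean less growth of the strain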
Conditions: growth OD

Measured: normalized growth

O=C(Oc1cc(OC(=O)c2ccccc2)c2c(c1)O[C@H](c1ccc(OC(=O)c3ccccc3)c(OC(=O)c3ccccc3)c1)[C@@H](OC(=O)c1ccccc1)C2)c1ccccc1
inactive: S. cerevisiae deletion strains, locus YAL021C, strain ccr4, hits give low values 1.01 | S. cerevisiae deletion strains, locus YAL026C, strain drs2, hits give low values 0.998 | S. cerevisiae deletion strains, locus YAL030W, strain snc1, hits give low values 0.991 | S. cerevisiae deletion strains, locus YBL061C, strain skt5, hits give low values 0.99 | S. cerevisiae deletion strains, locus YBR009C, strain hhf1, hits give low values 0.982 | S. cerevisiae deletion strains, locus YBR021W, strain FUR4, hits give low values 1.07 | S. cerevisiae deletion strains, locus YBR023C, strain chs3, hits give low values 0.999 | S. cerevisiae deletion strains, locus YBR171W, strain sec66, hits give low values 0.997 | S. cerevisiae deletion strains, locus YBR229C, strain ROT2, hits give low values 1.04 | S. cerevisiae deletion strains, locus YBR231C, strain swc5, hits give low values 0.99 | S. cerevisiae deletion strains, locus YBR279W, strain paf1, hits give low values 1 | S. cerevisiae deletion strains, locus YCL011C, strain gbp2, hits give low values 0.987 | S. cerevisiae deletion strains, locus YCL016C, strain dcc1, hits give low values 0.994 | S. cerevisiae deletion strains, locus YCL029C, strain bik1, hits give low values 1.05 | S. cerevisiae deletion strains, locus YCL061C, strain MRC1, hits give low values 0.999 | S. cerevisiae deletion strains, locus YCL069W, strain vba3, hits give low values 1 | S. cerevisiae deletion strains, locus YCR088W, strain abp1, hits give low values 0.993 | S. cerevisiae deletion strains, locus YDL005C, strain med2, hits give low values 0.991 | S. cerevisiae deletion strains, locus YDL035C, strain GPR1, hits give low values 1.04 | S. cerevisiae deletion strains, locus YDL040C, strain nat1, hits give low values 0.991 | S. cerevisiae deletion strains, locus YDL074C, strain BRE1, hits give low values 1.14 | S. cerevisiae deletion strains, locus YDL101C, strain DUN1, hits give low values 1.05 | S. cerevisiae deletion strains, locus YDL185W, strain tfp1, hits give low values 1.06 | S. cerevisiae deletion strains, locus YDL192W, strain arf1, hits give low values 1.07 | S. cerevisiae deletion strains, locus YDR001C, strain nth1, hits give low values 0.994 | S. cerevisiae deletion strains, locus YDR069C, strain doa4, hits give low values 0.986 | S. cerevisiae deletion strains, locus YDR101C, strain arx1, hits give low values 1.03 | S. cerevisiae deletion strains, locus YDR137W, strain rgp1, hits give low values 1.03 | S. cerevisiae deletion strains, locus YDR159W, strain sac3, hits give low values 0.999 | S. cerevisiae deletion strains, locus YDR162C, strain NBP2, hits give low values 1.03 | S. cerevisiae deletion strains, locus YDR195W, strain ref2 0.953 | S. cerevisiae deletion strains, locus YDR297W, strain sur2, hits give low values 1 | S. cerevisiae deletion strains, locus YDR318W, strain mcm21, hits give low values 1.04 | S. cerevisiae deletion strains, locus YDR334W, strain swr1, hits give low values 0.992 | S. cerevisiae deletion strains, locus YDR335W, strain msn5, hits give low values 0.999 | S. cerevisiae deletion strains, locus YDR388W, hits give low values 1.04 | S. cerevisiae deletion strains, locus YDR392W, strain spt3, hits give low values 0.927 | S. cerevisiae deletion strains, locus YDR502C, strain sam2, hits give low values 1.06 | S. cerevisiae deletion strains, locus YEL003W, strain gim4, hits give low values 0.994 | S. cerevisiae deletion strains, locus YEL037C, strain rad23, hits give low values 0.991 | S. cerevisiae deletion strains, locus YEL061C, strain CIN8 (second series), hits give low values 0.999 | S. cerevisiae deletion strains, locus YEL061C, strain CIN8, hits give low values 1.02 | S. cerevisiae deletion strains, locus YER015W, strain faa2, hits give low values 0.987 | S. cerevisiae deletion strains, locus YER016W, strain bim1, hits give low values 0.991 | S. cerevisiae deletion strains, locus YER110C, hits give low values 1.06 | S. cerevisiae deletion strains, locus YER111C, strain swi4, hits give low values 0.999 | S. cerevisiae deletion strains, locus YER155C, strain BEM2 (second series), hits give low values 0.993 | S. cerevisiae deletion strains, locus YER155C, strain BEM2, hits give low values 1.04 | S. cerevisiae deletion strains, locus YER167W, strain BCK2, hits give low values 1.03 | S. cerevisiae deletion strains, locus YFR010W, strain ubp6, hits give low values 0.993 | S. cerevisiae deletion strains, locus YGL078C, strain dbp3, hits give low values 1.04 | S. cerevisiae deletion strains, locus YGL086W, strain mad1, hits give low values 1.04 | S. cerevisiae deletion strains, locus YGL167C, strain pmr1, hits give low values 0.993 | S. cerevisiae deletion strains, locus YGL173C, strain kem1, hits give low values 0.998 | S. cerevisiae deletion strains, locus YGL227W, strain vid30, hits give low values 0.982 | S. cerevisiae deletion strains, locus YGL240W, strain doc1, hits give low values 0.977 | S. cerevisiae deletion strains, locus YGL248W, strain PDE1, hits give low values 1.08 | S. cerevisiae deletion strains, locus YGL253W, strain hxk2, hits give low values 1 | S. cerevisiae deletion strains, locus YGR135W, strain pre9, hits give low values 1.09 | S. cerevisiae deletion strains, locus YGR252W, strain gcn5, hits give low values 1.17 | S. cerevisiae deletion strains, locus YHR013C, strain ard1, hits give low values 0.958 | S. cerevisiae deletion strains, locus YHR027C, strain rpn1, hits give low values 1 | S. cerevisiae deletion strains, locus YHR079C, strain IRE1 (second series), hits give low values 1.05 | S. cerevisiae deletion strains, locus YHR094C, strain hxt1, hits give low values 1.03 | S. cerevisiae deletion strains, locus YHR129C, strain ARP1, hits give low values 1.05 | S. cerevisiae deletion strains, locus YHR142W, strain chs7, hits give low values 1.03 | S. cerevisiae deletion strains, locus YHR200W, strain rpn10, hits give low values 1.05 | S. cerevisiae deletion strains, locus YIL066C, strain RNR3, hits give low values 1.05 | S. cerevisiae deletion strains, locus YIL073C, strain SPO22, hits give low values 1.16 | S. cerevisiae deletion strains, locus YIL125W, strain kgd1, hits give low values 1.02 | S. cerevisiae deletion strains, locus YIR030C, strain dcg1, hits give low values 1.03 | S. cerevisiae deletion strains, locus YJL092W, strain hpr5, hits give low values 0.993 | S. cerevisiae deletion strains, locus YJL095W, strain BCK1 (second series), hits give low values 0.998 | S. cerevisiae deletion strains, locus YJL095W, strain BCK1, hits give low values 1.12 | S. cerevisiae deletion strains, locus YJL115W, strain asf1, hits give low values 0.984 | S. cerevisiae deletion strains, locus YJL129C, strain trk1, hits give low values 0.999 | S. cerevisiae deletion strains, locus YJL134W, strain LCB3, hits give low values 1.03 | S. cerevisiae deletion strains, locus YJL154C, strain vps35, hits give low values 0.997 | S. cerevisiae deletion strains, locus YJL164C, strain tpk1, hits give low values 0.974 | S. cerevisiae deletion strains, locus YJL166W, strain qcr8, hits give low values 0.986 | S. cerevisiae deletion strains, locus YJL168C, strain set2, hits give low values 1.06 | S. cerevisiae deletion strains, locus YJL187C, strain SWE1 (second series), hits give low values 1.07 | S. cerevisiae deletion strains, locus YJL187C, strain SWE1, hits give low values 1 | S. cerevisiae deletion strains, locus YJR075W, strain HOC1, hits give low values 1.05 | S. cerevisiae deletion strains, locus YKL009W, strain mrt4, hits give low values 1.05 | S. cerevisiae deletion strains, locus YKL068W, hits give low values 1.02 | S. cerevisiae deletion strains, locus YKL085W, strain MDH1 (second series), hits give low values 1.01 | S. cerevisiae deletion strains, locus YKL085W, strain MDH1, hits give low values 1.01 | S. cerevisiae deletion strains, locus YKL160W, strain elf1, hits give low values 1.01 | S. cerevisiae deletion strains, locus YKL190W, strain CNB1, hits give low values 0.999 | S. cerevisiae deletion strains, locus YKR001C, strain vps1, hits give low values 1.08 | S. cerevisiae deletion strains, locus YKR026C, strain gcn3, hits give low values 0.968 | S. cerevisiae deletion strains, locus YKR091W, strain srl3, hits give low values 0.996 | S. cerevisiae deletion strains, locus YLL001W, strain dnm1, hits give low values 1.01 | S. cerevisiae deletion strains, locus YLL026W, hits give low values 0.985 | S. cerevisiae deletion strains, locus YLL041C, strain sdh2, hits give low values 1 | S. cerevisiae deletion strains, locus YLR027C, strain aat2, hits give low values 0.995 | S. cerevisiae deletion strains, locus YLR039C, strain RIC1, hits give low values 1.24 | S. cerevisiae deletion strains, locus YLR058C, strain SHM2, hits give low values 1.04 | S. cerevisiae deletion strains, locus YLR102C, strain apc9, hits give low values 1.03 | S. cerevisiae deletion strains, locus YLR221C, strain rsa3, hits give low values 1 | S. cerevisiae deletion strains, locus YLR258W, strain gsy2, hits give low values 0.993 | S. cerevisiae deletion strains, locus YLR262C, strain YPT6 (second series), hits give low values 0.993 | S. cerevisiae deletion strains, locus YLR268W, strain sec22, hits give low values 1.04 | S. cerevisiae deletion strains, locus YLR320W, strain mms22, hits give low values 0.975 | S. cerevisiae deletion strains, locus YLR330W, strain CHS5, hits give low values 1.04 | S. cerevisiae deletion strains, locus YLR342W, strain FKS1 (second series), hits give low values 1.06 | S. cerevisiae deletion strains, locus YLR342W, strain FKS1, hits give low values 0.989 | S. cerevisiae deletion strains, locus YLR357W, strain rsc2, hits give low values 0.979 | S. cerevisiae deletion strains, locus YLR370C, strain arc18, hits give low values 0.999 | S. cerevisiae deletion strains, locus YLR371W, strain rom2, hits give low values 1.08 | S. cerevisiae deletion strains, locus YLR384C, strain iki3, hits give low values 1.01 | S. cerevisiae deletion strains, locus YLR418C, strain cdc73, hits give low values 1.15 | S. cerevisiae deletion strains, locus YML016C, strain PPZ1, hits give low values 1.02 | S. cerevisiae deletion strains, locus YML032C, strain rad52, hits give low values 1.04 | S. cerevisiae deletion strains, locus YML120C, strain ndi1, hits give low values 1.01 | S. cerevisiae deletion strains, locus YML124C, strain tub3, hits give low values 1.03 | S. cerevisiae deletion strains, locus YMR058W, strain fet3, hits give low values 0.999 | S. cerevisiae deletion strains, locus YMR078C, strain ctf18, hits give low values 1.04 | S. cerevisiae deletion strains, locus YMR125W, strain sto1, hits give low values 0.978 | S. cerevisiae deletion strains, locus YMR129W, hits give low values 0.997 | S. cerevisiae deletion strains, locus YMR205C, strain PFK2, hits give low values 0.973 | S. cerevisiae deletion strains, locus YMR223W, strain ubp8, hits give low values 1.06 | S. cerevisiae deletion strains, locus YMR231W, strain pep5, hits give low values 0.998 | S. cerevisiae deletion strains, locus YMR307W, strain GAS1, hits give low values 1.16 | S. cerevisiae deletion strains, locus YNL067W, strain RPL9B, hits give low values 0.984 | S. cerevisiae deletion strains, locus YNL071W, strain lat1, hits give low values 1.01 | S. cerevisiae deletion strains, locus YNL128W, strain TEP1, hits give low values 0.999 | S. cerevisiae deletion strains, locus YNL209W, strain ssb2, hits give low values 1 | S. cerevisiae deletion strains, locus YNL233W, strain BNI4, hits give low values 1.07 | S. cerevisiae deletion strains, locus YNL248C, strain rpa49, hits give low values 1.01 | S. cerevisiae deletion strains, locus YNL250W, strain rad50, hits give low values 1.05 | S. cerevisiae deletion strains, locus YNL271C, strain bni1, hits give low values 1.03 | S. cerevisiae deletion strains, locus YNL298W, strain CLA4, hits give low values 1.04 | S. cerevisiae deletion strains, locus YNL307C, strain MCK1, hits give low values 1.06 | S. cerevisiae deletion strains, locus YNL322C, strain KRE1 (second series), hits give low values 0.985 | S. cerevisiae deletion strains, locus YNR049C, strain mso1, hits give low values 0.991 | S. cerevisiae deletion strains, locus YNR052C, strain pop2, hits give low values 1.06 | S. cerevisiae deletion strains, locus YOL006C, strain TOP1, hits give low values 1.32 | S. cerevisiae deletion strains, locus YOL012C, strain htz1 1.34 | S. cerevisiae deletion strains, locus YOL147C, strain pex11, hits give low values 1.03 | S. cerevisiae deletion strains, locus YOR001W, strain rrp6, hits give low values 0.994 | S. cerevisiae deletion strains, locus YOR061W, strain CKA2, hits give low values 1.04 | S. cerevisiae deletion strains, locus YOR069W, strain VPS5, hits give low values 1.03 | S. cerevisiae deletion strains, locus YOR070C, strain gyp1, hits give low values 0.996 | S. cerevisiae deletion strains, locus YOR080W, strain dia2, hits give low values 0.989 | S. cerevisiae deletion strains, locus YOR083W, strain WHI5, hits give low values 1.02 | S. cerevisiae deletion strains, locus YOR106W, strain vam3, hits give low values 1 | S. cerevisiae deletion strains, locus YOR136W, strain idh2, hits give low values 1.04 | S. cerevisiae deletion strains, locus YOR144C, strain elg1, hits give low values 1.04 | S. cerevisiae deletion strains, locus YOR184W, strain ser1, hits give low values 1.05 | S. cerevisiae deletion strains, locus YOR265W, strain rbl2, hits give low values 0.993 | S. cerevisiae deletion strains, locus YOR270C, strain vph1, hits give low values 1.01 | S. cerevisiae deletion strains, locus YOR290C, strain snf2, hits give low values 0.954 | S. cerevisiae deletion strains, locus YOR316C, strain cot1, hits give low values 1.05 | S. cerevisiae deletion strains, locus YPL051W, strain arl3, hits give low values 1 | S. cerevisiae deletion strains, locus YPL055C, strain LGE1, hits give low values 1.07 | S. cerevisiae deletion strains, locus YPL078C, strain atp4, hits give low values 1.01 | S. cerevisiae deletion strains, locus YPL106C, strain sse1, hits give low values 0.975 | S. cerevisiae deletion strains, locus YPL240C, strain hsp82, hits give low values 0.99 | S. cerevisiae deletion strains, locus YPR119W, strain clb2, hits give low values 1.04 | S. cerevisiae deletion strains, locus YPR141C, strain kar3, hits give low values 1.04 | S. cerevisiae deletion strains, locus YPR163C, strain tif3, hits give low values 1.05 | S. cerevisiae deletion strains, locus YPR167C, strain met16, hits give low values 1.07 | S. cerevisiae deletion strains, strain wtn01, hits give low values 1.04 | S. cerevisiae strains, strain wild type, hits give low values 1.04
